Our source for the growth inhibition values is PubChem BioAssay (NCI).

The nature of experiment [1]: NCI Yeast Anticancer Drug Screen. Data for the rad50 strain (AID 155).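 Note: 0% = growth of vehicle-only cultures of the same strain.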 Particulars: S. cerevisiae rad50 strain growth inhibition; at 50.0 µM; active compounds read high. The essentials: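 Genetically altered yeast (DNA repair pathway); compound treatment; growth inhibition vs vehicle ctrl.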
The nature of experiment [2]: NCI Yeast Anticancer Drug Screen. Data for the mec2-1 strain (AID 157). The settings on record: S. cerevisiae mec2-1 strain, at 50.0 µM, active compounds read high. The method, boiled down: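 Readout is yeast growth inhibition, normalised to vehicle-treated controls, in the mec2-1 strain exposed to compound.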
Experiment [3] in a line: NCI Yeast Anticancer Drug Screen. Data for the sgs1 mgt1 strain (AID 161).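 Note: 0% = growth of cultures given vehicle only.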 Particulars: S. cerevisiae sgs1 mgt1 strain, at 50.0 µM, active compounds read high. The essentials: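 Growth of a repair-deficient yeast mutant was monitored after compound treatment and expressed as inhibition relative to vehicle-treated cultures.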
Experiment [4] in a line: NCI Yeast Anticancer Drug Screen. Data for the cln2 rad14 strain (AID 165).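 Note: 0% = growth equal to vehicle treated cultures.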 Particulars: S. cerevisiae cln2 rad14 strain, at 50.0 µM, active compounds read high. The method, boiled down:
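Relative to vehicle controls, growth inhibition of compound-treated cln2 rad14 yeast was recorded.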

Experiment [5] in a line: NCI Yeast Anticancer Drug Screen. Data for the bub3 strain (AID 167). Particulars: S. cerevisiae bub3 mutant strain, at 50.0 µM, active compounds read high. The method, boiled down:
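Yeast carrying a defined mutation is treated with each compound, and growth is compared with that of vehicle-exposed cells to give inhibition.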

Experiment [6] in a line: NCI Yeast Anticancer Drug Screen. Data for the mlh1 rad18 strain (AID 175). The settings on record: S. cerevisiae mlh1 rad18 strain growth inhibition; at 50.0 µM; active compounds read high. The method, boiled down:
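Test agents were incubated with a yeast strain of defined genotype (DNA damage repair defect). Inhibition of growth was derived by comparison with vehicle-exposed cultures.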

The panel holds about 79,000 compounds, 15% with a hit somewhere; the sample as a whole holds those more often. Values without a mark were called inactive. Activity calls are given as the source filed them. Cut-off read from the data, not from the text of the source: active = growth inhibition above about 70%; inactive = the rest.

As to `N#CCCCCCCn1cnc2c(=S)nc[nH]c21`, the growth inhibition in experiment [1] is 4.9%; in experiment [2] it was 9.55%; in experiment [3] it was 17.9%; in experiment [4], -13%; in experiment [5], -4.7%; in experiment [6], 22.4%.

Regarding `O=c1[nH]c(-c2ccccc2)c(-c2ccccc2)nc1Cl`, the growth inhibition in experiment [1] is 6.35%; in experiment [2], 1.8%; in experiment [3], 6.5%; in experiment [4] it was -11.7%; in experiment [5], -19.1%; in experiment [6], 18.1%.

Turning to `O=S1C=Cc2ccccc21` (stereo not drawn), the growth inhibition was 9.8% in experiment [1]; 20.6% in experiment [2]; 13.1% in experiment [3]; 5.8% in experiment [4]; -0.7% in experiment [5]; 7.1% in experiment [6].

Turning to `OCc1c(-c2ccccc2)oc(-c2ccccc2)c1CN1CCOCC1`, the growth inhibition was 11.9% in experiment [1]; -0.95% in experiment [2]; 6.55% in experiment [3]; -11.9% in experiment [4]; 12% in experiment [5]; 9.2% in experiment [6].

As to `CCCCOS(=O)OCCCC`, the growth inhibition in experiment [1] was 22.7%; in experiment [2] it was 29.5%; in experiment [3] it was -6.1%; in experiment [4] it was 13.2%; in experiment [5] it was 0.15%; in experiment [6], -14.8%.

With `NNC(=O)N/N=C/c1cccc(O)c1`, the growth inhibition was -11.7% in experiment [1]; -2.35% in experiment [2]; -21.4% in experiment [3]; -12.1% in experiment [4]; 1.1% in experiment [5]; -19.4% in experiment [6].

Take `CC(=O)Nc1cccc(Cc2cccc(NC(C)=O)c2)c1`: the growth inhibition in experiment [1] was 2.75%; in experiment [2] it was -13.3%; in experiment [3], -11.9%; in experiment [4], -43.4%; in experiment [5], -5.1%; in experiment [6] it was -11.6%.

With `Cc1cc(/C=N/N2CCN(/N=C/c3cc(C)n(-c4ccccc4)c3C)CC2)c(C)n1-c1ccccc1`, the growth inhibition in experiment [1] was 2.5%; in experiment [2] it was -9.15%; in experiment [3], -2.7%; in experiment [4], -27.9%; in experiment [5], -2.95%; in experiment [6], -13.6%.

In the case of `CCOC(=O)C(=CNC(=S)Nc1ccc(Cl)c(Cl)c1)C(=O)OCC`, the growth inhibition in experiment [1] was 53.5%; in experiment [2], 39.5%; in experiment [3], 59.7%; in experiment [4], 45.6%; in experiment [5], 39%; in experiment [6], 67.5%.

As for `O=C(O)/C=C/C(=O)Nc1ccc2c(c1)-c1ccccc1C2=O`, the growth inhibition in experiment [1] is 15.9%; in experiment [2] it was 14.4%; in experiment [3] it was 17.9%; in experiment [4] it was 5.25%; in experiment [5] it was 5.15%; in experiment [6], 16.6%.

As for `Cc1cccc(NS(=O)(=O)c2ccc3c(c2)OCCOCCOCCOCCO3)c1`, the growth inhibition was 1.65% in experiment [1]; -11.1% in experiment [2]; 7.05% in experiment [3]; -28% in experiment [4]; -11.4% in experiment [5]; -9.45% in experiment [6].

`C/C=C\c1ccc(OCCOC(C)=O)c(OC)c1`: the growth inhibition in experiment [1] is 12%; in experiment [2], -13.6%; in experiment [3], -3.4%; in experiment [4], -28.2%; in experiment [5] it was -9.95%; in experiment [6], -15.8%.

Consider `O=C1c2ccccc2C(O)(c2ccc(O)cc2)c2ccccc21`, for which the growth inhibition is -3.25% in experiment [1]; 0.1% in experiment [2]; -0.95% in experiment [3]; -0.3% in experiment [4]; 6.1% in experiment [5]; 6.2% in experiment [6].

Consider `Nc1nc(N)nc(CC(=O)O)n1`, for which the growth inhibition in experiment [1] is -16.5%; in experiment [2] it was -22.7%; in experiment [3], -57%; in experiment [4], -60.2%; in experiment [5], -14.7%; in experiment [6], -36.7%.

In the case of `C/C=C/C(=O)N(CC)c1ccccc1`, the growth inhibition in experiment [1] is 37.2%; in experiment [2], -2.25%; in experiment [3] it was 10.8%; in experiment [4] it was -8.35%; in experiment [5] it was 2.9%; in experiment [6], 33.8%.

Regarding `CC(C)/C(=N\N=C(\c1ccccc1)C(C)C)c1ccccc1`, the growth inhibition is -2.6% in experiment [1]; 25.5% in experiment [2]; 3% in experiment [3]; -7.7% in experiment [4]; 16.3% in experiment [5]; 18.1% in experiment [6].

In the case of `CCOC(=O)c1nnc2cc(-c3ccccc3)nn2c1C`, the growth inhibition in experiment [1] is 6.65%; in experiment [2], 0.6%; in experiment [3] it was 18.1%; in experiment [4], 25.4%; in experiment [5], 41.4%; in experiment [6], 28.6%.

For the compound `CC1=C(C(=O)Nc2ccc([N+](=O)[O-])cc2)C(c2ccco2)C(C(=O)Nc2ccc([N+](=O)[O-])cc2)=C(C)N1`, the growth inhibition in experiment [1] is 30.2%; in experiment [2], 35.5%; in experiment [3] it was 34.4%; in experiment [4], 38.2%; in experiment [5] it was 43.5%; in experiment [6] it was 14.9%.

On to `O=CNCCNC=O`, for which the growth inhibition in experiment [1] was 0.05%; in experiment [2], -2.25%; in experiment [3], -15%; in experiment [4], -12.7%; in experiment [5] it was 0.65%; in experiment [6], -1.85%.

For the compound `Cc1ccc2nc(C)cn2c1`, the growth inhibition in experiment [1] is -0.05%; in experiment [2], 7.7%; in experiment [3] it was -1.15%; in experiment [4], 14.3%; in experiment [5], 10.7%; in experiment [6], 2.3%.

As for `CC1Cc2ccc(OCC(O)CO)cc2C1=O` (stereo not drawn), the growth inhibition was 7.35% in experiment [1]; 1.8% in experiment [2]; 11.1% in experiment [3]; 15.1% in experiment [4]; -0.2% in experiment [5]; 1.7% in experiment [6].

For `N#CNC(=Nc1ccccc1)[N](C#N)[Sn]([c]1ccccc1)([c]1ccccc1)[c]1ccccc1`, the growth inhibition in experiment [1] is 98.7% (active); in experiment [2], 98.3% (active); in experiment [3] it was 99.2% (active); in experiment [4], 98.7% (active); in experiment [5], 96.5% (active); in experiment [6], 98.6% (active).

As to `CN1CCc2c1nc(-c1ccccc1)c1c2N(C)CC1`, the growth inhibition in experiment [1] was 2.2%; in experiment [2], -11%; in experiment [3], -6.4%; in experiment [4], 9.65%; in experiment [5], -18.2%; in experiment [6], -1.5%.

Turning to `CCCCN=C(C)CC(=O)CC(=O)c1ccccc1`, the growth inhibition in experiment [1] is 30.3%; in experiment [2] it was 23.1%; in experiment [3], 44.4%; in experiment [4] it was -53.6%; in experiment [5] it was 22.4%; in experiment [6], 33.9%.

In the case of `O=C(c1ccccc1)[C@@H]1C[C@H](Sc2ccccc2)c2cc(Cl)ccc2N1`, the growth inhibition in experiment [1] is 39.7%; in experiment [2], -10.5%; in experiment [3], 4.1%; in experiment [4] it was 23.8%; in experiment [5], 0.8%; in experiment [6] it was -3.5%.

As to `CCOC/C(=N\NC(N)=O)c1ccccc1`, the growth inhibition was -16.8% in experiment [1]; -22.2% in experiment [2]; -22.9% in experiment [3]; -1.85% in experiment [4]; 9.3% in experiment [5]; -20.3% in experiment [6].

For `CN1CCc2ccccc2C1Cc1cc(OCc2ccccc2)ccc1N` (stereo not drawn), the growth inhibition is 36.2% in experiment [1]; 1.25% in experiment [2]; 23.6% in experiment [3]; 30.6% in experiment [4]; 14.8% in experiment [5]; 22.1% in experiment [6].

For `COc1cc2c(cc1OC)C1CCN3C(=O)CCC3[N+]1(C)CC2` (stereo not drawn), the growth inhibition in experiment [1] is 46.6%; in experiment [2] it was -1.05%; in experiment [3], 28.9%; in experiment [4], -4.3%; in experiment [5] it was 3.2%; in experiment [6], 8.7%.

As for `CN(C)c1ccc(/C=c2\sc3nc4ccccc4n3c2=O)cc1`, the growth inhibition is -8.75% in experiment [1]; -32.3% in experiment [2]; -13.1% in experiment [3]; -15.3% in experiment [4]; -16.5% in experiment [5]; -21.4% in experiment [6].

As for `O=C(OCCCl)OCCCl`, the growth inhibition in experiment [1] is 41.5%; in experiment [2] it was 18.9%; in experiment [3], 22.4%; in experiment [4] it was -21.9%; in experiment [5] it was -5.3%; in experiment [6], 25%.

Consider `c1ccc2c(SCN3CCOCC3)cccc2c1` (tested in a mixture with another compound), for which the growth inhibition is 35% in experiment [1]; 21.6% in experiment [2]; 39% in experiment [3]; 40.9% in experiment [4]; 21.8% in experiment [5]; 29.8% in experiment [6].

In the case of `O=C(COc1ccc(Cl)c(Cl)c1)Nc1ccc(C(=O)CCl)cc1`, the growth inhibition in experiment [1] is 6%; in experiment [2] it was 31.3%; in experiment [3], 19.4%; in experiment [4] it was -3.35%; in experiment [5], 42.5%; in experiment [6] it was 9.3%.

Take `CCn1c2ccc(N=C=O)cc2c2c3[nH]c(=O)c4cccn4c3ccc21`: the growth inhibition in experiment [1] was -30.9%; in experiment [2], 10.2%; in experiment [3], -9.4%; in experiment [4], 0.55%; in experiment [5] it was -1.8%; in experiment [6], 1.25%.

Turning to `CC(=O)NC1C(O)CC(OCCCSCCN)(C(=O)O)OC1C(O)C(O)CO` (stereo not drawn), the growth inhibition in experiment [1] is -6.25%; in experiment [2] it was -22.6%; in experiment [3] it was -23.1%; in experiment [4], 11.3%; in experiment [5], -16.8%; in experiment [6] it was -26.5%.

On to `CC(=O)Nc1ccc(Br)cc1C`, for which the growth inhibition in experiment [1] was 25.1%; in experiment [2], 1.95%; in experiment [3], 2.25%; in experiment [4], -10.9%; in experiment [5], -2.4%; in experiment [6], 30.6%.

On to `N=c1c(-c2ccccc2)cc2ccccc2n1O`, for which the growth inhibition is 7.6% in experiment [1]; 10.3% in experiment [2]; -6.95% in experiment [3]; -0.1% in experiment [4]; -5.35% in experiment [5]; -5.25% in experiment [6].

For the compound `CCOC(=O)C(NC(C)=O)C(C)O` (stereo not drawn), the growth inhibition is 5.85% in experiment [1]; 3.95% in experiment [2]; 5.05% in experiment [3]; 3.85% in experiment [4]; 2.95% in experiment [5]; -0.75% in experiment [6].

As to `O/N=C(/Cc1ccccc1)c1ccccc1`, the growth inhibition in experiment [1] is 26.6%; in experiment [2], 33.6%; in experiment [3], 11.1%; in experiment [4], -17.1%; in experiment [5], 5.15%; in experiment [6] it was 17.8%.
